The results in this text go back to PubChem BioAssay AID504339 (National Center for Advancing Translational Sciences (NCATS), 2011).

About 17,000 (4.4%) of roughly 390,000 compounds were called active. Entries that show only a call come without a potency. About 8% were inconclusive and are not listed. The sample as a whole holds a higher share of actives than the screen did. A number with no mark means an inactive call. Calls follow the shape of the dose curve; as a rule, active = well fitted inhibition curve with a large enough effect; inconclusive = small, poorly fitted or top-dose-only effect; inactive = no such curve, though single readings can be large or run the other way.
Potency is read from the fitted curve at half-maximal effect.

Sequence of Lysine-specific demethylase 4A (Homo sapiens) (O75164 whole entry, looked up, the tested form may be a part): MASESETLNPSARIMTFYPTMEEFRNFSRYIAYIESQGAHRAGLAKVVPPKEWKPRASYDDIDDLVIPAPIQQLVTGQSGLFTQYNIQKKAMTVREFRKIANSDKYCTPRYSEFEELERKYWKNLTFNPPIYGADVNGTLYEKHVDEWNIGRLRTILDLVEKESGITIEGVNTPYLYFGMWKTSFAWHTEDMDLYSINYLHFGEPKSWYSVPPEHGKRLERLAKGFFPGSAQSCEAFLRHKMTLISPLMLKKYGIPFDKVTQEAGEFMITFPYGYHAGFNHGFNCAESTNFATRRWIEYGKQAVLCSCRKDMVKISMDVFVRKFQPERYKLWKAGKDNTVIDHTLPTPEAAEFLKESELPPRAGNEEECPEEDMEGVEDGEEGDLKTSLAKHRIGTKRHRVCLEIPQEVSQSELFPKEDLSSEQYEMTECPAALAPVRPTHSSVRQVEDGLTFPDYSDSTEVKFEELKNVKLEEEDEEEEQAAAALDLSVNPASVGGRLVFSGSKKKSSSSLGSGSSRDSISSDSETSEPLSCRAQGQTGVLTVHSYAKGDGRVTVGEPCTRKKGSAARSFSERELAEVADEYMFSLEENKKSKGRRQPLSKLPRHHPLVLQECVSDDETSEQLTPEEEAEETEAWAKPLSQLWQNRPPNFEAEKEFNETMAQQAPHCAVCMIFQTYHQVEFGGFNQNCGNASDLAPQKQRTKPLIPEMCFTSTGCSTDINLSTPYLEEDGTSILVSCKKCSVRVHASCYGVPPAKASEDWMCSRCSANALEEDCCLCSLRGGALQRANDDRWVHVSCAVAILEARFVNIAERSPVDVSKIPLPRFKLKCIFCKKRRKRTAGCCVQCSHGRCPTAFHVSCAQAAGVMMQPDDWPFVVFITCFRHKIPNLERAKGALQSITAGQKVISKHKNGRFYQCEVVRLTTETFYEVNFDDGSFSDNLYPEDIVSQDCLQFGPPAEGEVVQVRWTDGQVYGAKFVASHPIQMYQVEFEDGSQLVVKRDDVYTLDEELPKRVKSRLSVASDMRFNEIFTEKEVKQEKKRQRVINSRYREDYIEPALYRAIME

The assay addresses Lysine-specific demethylase 4A (Homo sapiens) (UniProt O75164). Briefly: qHTS Assay for Inhibitors of JMJD2A-Tudor Domain. Also: nearly all actives have a fitted effect of over 50% in size. Particulars: AlphaScreen JMJD2A-Tudor / H3K4me3 peptide binding; series mostly up to 114 µM.
For `COc1ccc(-c2nc(CN3CCC(C(=O)NCc4ccccc4)CC3)c(C)o2)cc1OC`, the Potency entry was “inactive”.
The same measure, in the same setting: with `COc1ccc(C(=O)Nc2onc3c2CCCC3)cc1` the entry was “inactive”; with `Cc1nn(CC(=O)Nc2ccc3c(c2)OCO3)c(C)c1[N+](=O)[O-]`, “inactive”.
The same measure, in the same setting: to `S=c1[nH]nc(NCCc2ccccc2)s1` belongs 2.51 µM (active).
Same read-out and setting: to `Cc1ccc(C)c(S(=O)(=O)N2CCN(C(=O)Nc3ccccc3)CC2)c1` belongs “inactive”.
`COc1ccc(C)cc1Nc1n[n+](-c2ccccc2)c(-c2cccc(Cl)c2Cl)s1`: the Potency result was “inactive”.
For the molecule `Cc1ccc2c(=O)c(C(=O)c3cccc(Cl)c3)cn(CC(=O)NCc3ccccc3)c2n1`, the Potency entry is “inactive”.
In the case of `CC(OC(=O)c1ccc2ccccc2n1)C(=O)c1ccccc1` (centres undefined), the activity change, negative = inhibition is -2.94% [at 11.4 µM].
As to `S=c1[nH]nc(-c2ccco2)n1/N=C/c1ccccc1`, the Potency was 3.55 µM (active).
Same read-out and setting: with `COC(=O)C1=C(C)N(c2ccc(C)cc2)/C(=C/c2ccc(O)cc2)C1=O` the entry was “inactive”.
In the case of `CCOC(=O)c1c(C)[nH]c(C)c1S(=O)(=O)N1CCC(C(=O)Nc2ccc(C)c(Cl)c2)CC1`, the Potency entry is “inactive”.
On the same count and under the same terms, with `O=[N+]([O-])c1cccc(S(=O)(=O)NCc2ccccn2)c1` the entry was “inactive”.
Take `CCOc1cccc(C(=O)Nc2nnc(S(=O)(=O)N(C)c3ccc(C)cc3)s2)c1`: the Potency result is “inactive”.
As to `CCCCNC(=O)c1ccc2c(c1)NC(=O)C(C(C)C)N2` (centres undefined), the Potency result is “inactive”.
As for `COc1ccccc1NC(=O)c1sc2nc(C)c(C(=O)Nc3ccc(Cl)cc3)c(-c3ccc(Br)cc3)c2c1N`, the Potency entry is “inactive”.
On the same count and under the same terms, with `O=C(CN1C(=O)COc2ccc(S(=O)(=O)N3CCOCC3)cc21)N1CCN(c2cccc(Cl)c2)CC1` the entry was “inactive”; with `CC(C)=CCCC1(C)C=Cc2c(ccc3c2[nH]c2cc(O)c(C)cc23)O1` (centres undefined), 44.7 µM (active); with `CCC(CC)NC(=O)/C=C/c1cccc([N+](=O)[O-])c1`, “inactive”.
As for `Cc1ccc(NC(=O)CNCc2ccccn2)cc1S(=O)(=O)N(C)C`, the Potency was 56.2 µM (active).
With `Cc1cc(=O)n(C)c(=O)n1CCCNc1ccccc1`, the Potency was 7.94 µM (active).
Still for that read-out and setting: with `CN(C(=O)CSc1nc2ccccc2n1Cc1ccccc1C#N)c1ccccc1` the entry was “inactive”; with `O=C(CC1Oc2ccc(Cl)cc2NC1=O)NCc1ccccc1` (centres undefined), “inactive”; with `Cc1ccccc1CSc1nc2c([nH]c3ccccc32)c(=O)n1C`, “inactive”.
Turning to `COCCn1c(SCC(=O)Nc2nc(C)cs2)nnc1C(C)C`, the Potency entry is “inactive”.
Still for that read-out and setting: to `Cc1cc(C)cc(NC(=O)CCCc2nc(-c3ccccc3Cl)no2)c1` belongs “inactive”; to `Cc1cccc(C(=O)Nc2ccc(-c3nc4ncccc4o3)cc2C)c1`, “inactive”.
Still for that read-out and setting: to `CC(=O)NC(Cc1ccccc1)C(=O)NC1CCN(c2ncccc2[N+](=O)[O-])CC1` (centres undefined) belongs “inactive”; to `COc1ccc2c(C)c(CCC(=O)NCc3ccc(OC)c(OC)c3)c(=O)oc2c1`, “inactive”; to `O=C(NC1CC(=O)N(c2ccc(F)cc2)C1)c1cccs1` (centres undefined), “inactive”.
On to `CCn1c(CSCc2c(Cl)cccc2Cl)n[nH]c1=S`, for which the activity change, negative = inhibition is -16.5% [at 11.4 µM].
Take `Cc1cc(C(=O)O)ccc1[N+](=O)[O-]`: the Potency result was “inactive”.
On the same count and under the same terms, to `O=C(c1ccc2c(c1)N(Cc1ccc(F)cc1)C(=O)c1ccccc1S2(=O)=O)N1CCN(c2ccccn2)CC1` belongs “inactive”.
Same read-out and setting: with `Cc1nc2ccc(S(=O)(=O)N(CC(=O)Nc3ccc(F)cc3)Cc3ccccc3)cc2s1` the entry was “inactive”; with `CCOc1c(Br)cc(/C=C2\C(=O)N(CCC#N)N=C2C)cc1OC`, “inactive”; with `CC(C)(C)N(CC#CCC(O)(c1ccccc1)C1CCCC1)CCO` (centres undefined), 50.1 µM (active).
For `COc1ccc(NC(=O)CN(C)C(=O)c2cc(-c3ccc(C)o3)nc3ccccc23)cc1`, the Potency is 89.1 µM (active).
On the same count and under the same terms, to `O=C(Cn1nc(CNc2ccc(Cl)cc2)[n+]2c1CCCCC2)c1ccc(Cl)cc1` belongs 44.7 µM (active); to `COc1ccc(-c2nc3ccccc3o2)cc1NC(=O)c1cc([N+](=O)[O-])ccc1N1CCOCC1`, “inactive”; to `Cc1ccc(CN2COc3cc(C)c4c(oc(=O)c5ccccc54)c3C2)cc1`, “inactive”.
On the same count and under the same terms, with `COc1ccc(-c2csc(-c3c(N)c(C(=O)c4ccc(OC)c(OC)c4)n4ccccc34)n2)cc1` the entry was “inactive”.
Still for that read-out and setting: to `CN1CCN(c2ccc(S(=O)(=O)N3CCOCC3)cc2NC(=O)CCc2ccccc2)CC1` belongs “inactive”; to `COc1ccc2c(c1OC)C(=O)N(c1ccc(O)cc1)C2`, “inactive”; to `O=C(CNS(=O)(=O)c1cccs1)N1CCN(c2ccccc2Cl)CC1`, “inactive”.
Consider `Cc1cc(C(=O)OCC(=O)Nc2nnc(C(C)C)s2)c2ccccc2n1`, for which the Potency result was “inactive”.
Still for that read-out and setting: to `Cc1nc(-c2ccccc2)sc1C(=O)/C=C/N(C)C` belongs 44.7 µM (active); to `CCC(=O)Nc1cccc(C(=O)OCc2cc(=O)n3nc(CC)sc3n2)c1`, “inactive”; to `O=C(COc1ccccc1F)OCc1cc(=O)n2nc(C3CCCCC3)sc2n1`, “inactive”.
As for `Cc1ccccc1NC(=O)CSC(=O)c1ccccc1`, the Potency is 89.1 µM (active).
In the case of `COc1ccc(NC(=O)C2CCCN(S(=O)(=O)c3c(C)[nH]c(=O)[nH]c3=O)C2)c(OC)c1` (centres undefined), the Potency entry was “inactive”.
On the same count and under the same terms, with `N#Cc1nc(NCc2ccc(Cl)c(Cl)c2)c2ncn(CCCO)c2n1` the entry was “inactive”; with `Oc1ccc(CN2CCN(c3ncccn3)CC2)cc1`, 50.1 µM (active); with `Cc1ccccc1C(=O)Nc1sc2c(c1C(=O)N1CCC(C)CC1)CCCC2`, “inactive”.
`COc1ccccc1C1C(C(=O)N2CCCCC2)=C(C)Nc2nc3ccccc3n21` (centres undefined): the Potency entry is “inactive”.
Turning to `CCN(CC)c1ccc(/C=N/Nc2nc(C)cc(C)n2)c(O)c1`, the Potency is 50.1 µM (active).
The same measure, in the same setting: with `Cc1ccc2nc(COc3cccc(NC(=O)c4cccc(Cl)c4)c3)cc(=O)n2c1` the entry was “inactive”.
The same measure, in the same setting: with `COC(CCN(C)C)(c1ccccc1)c1ccccc1` the entry was “inactive”; with `O=S(=O)(c1ccc(Cl)cc1)c1nnn2c1nc(NC1CCCC1)c1sccc12`, “inactive”.
For `Cc1cc2c(cc3c(SCc4nc(-c5ccccc5)oc4C)nnc(C)n32)o1`, the Potency entry was “inactive”.
Same read-out and setting: with `O=C(NCc1ccc(F)cc1)c1ccc(Cn2c(SCc3ccc(F)cc3)nc3cccnc32)cc1` the entry was “inactive”; with `Cc1ccc(-n2c(=O)c3cccnc3n2CC(=O)Nc2ccccc2C(F)(F)F)cc1C`, “inactive”.
Still for that read-out and setting: to `O=C(NCCc1ccccc1)c1ccc2c(c1)N(Cc1ccc(F)cc1)C(=O)c1ccccc1S2(=O)=O` belongs “inactive”; to `COCCNC(=O)c1cc(-c2cccc(Cl)c2)on1`, “inactive”; to `CSc1ccccc1NC(=O)CCS(=O)(=O)c1nc(-c2cccs2)cc(C(F)(F)F)n1`, 22.4 µM (active).
On to `CC1(C)NC(=O)N(CCOc2cccc(Oc3ccccc3)c2)C1=O`, for which the Potency result was “inactive”.
The same measure, in the same setting: to `CCOC(=O)c1c(C)oc2nc(C)nc(N(CC(C)C)CC(C)C)c12` belongs “inactive”; to `O=C(CSc1nnc(-c2ccncc2)n1-c1ccccc1)Nc1ccc(Cl)c(Cl)c1`, “inactive”.
On to `O=C(NC1CCN(Cc2ccccc2)CC1)c1ccc(Cn2c(=O)c3ccccc3n(Cc3cccc(F)c3)c2=O)cc1`, for which the Potency result is “inactive”.
The same measure, in the same setting: with `CCc1cc2c(cc(C(=O)OC)n2Cc2nc(-c3ccc(C)cc3)oc2C)s1` the entry was “inactive”; with `Cc1ccc(-n2c(-c3ccc(Cl)cc3)n[nH]c2=S)cc1`, 50.1 µM (active).
In the case of `O=C(NC(=S)Nc1cc(C(F)(F)F)ccc1N1CCOCC1)c1ccc(-c2cccc(Cl)c2)o1`, the Potency result was “inactive”.
On to `Cc1ccc2c(c1)-c1c(cnn1CC(=O)Nc1ccccc1C#N)CO2`, for which the Potency entry was “inactive”.
With `O=C1C(Cl)=C(Oc2ccccc2)C(=O)c2ccccc21`, the Potency was 1 µM (active).
As to `Cc1ccc(N2CC(C(=O)Nc3ccc(N(C)C)cc3)CC2=O)cc1Cl` (centres undefined), the Potency entry was “inactive”.
Same read-out and setting: with `Cc1ccc(N2CC(NC(=O)Cc3cccs3)CC2=O)cc1` (centres undefined) the entry was “inactive”; with `Cc1nn(-c2ccc(N3CCCCC3)nn2)c(C)c1CCC(=O)NCc1ccc(F)cc1`, “inactive”; with `O=S(=O)(c1ccc2c(c1)OCCCO2)N1CCN(S(=O)(=O)c2c(F)cccc2F)CC1`, “inactive”.
On the same count and under the same terms, with `C=Cc1ccc(C(=O)N2CCCC(CCC(=O)N3CCN(c4ccccn4)CC3)C2)cc1` (centres undefined) the figure was 56.2 µM (active).
Same read-out and setting: to `CCOc1cc(C2c3c(-c4ccc(Br)cc4)n[nH]c3C(=O)N2c2ccc(Cl)cc2)ccc1O` (centres undefined) belongs “inactive”; to `CCc1ccccc1NC(=O)c1ccc(F)c(S(=O)(=O)NC2CCCCCC2)c1`, “inactive”.
`CC1=C(C)CC2C(=O)N(c3cccc4ccccc34)C(=O)C2C1` (centres undefined): the Potency was 56.2 µM (active).
Same read-out and setting: with `Cc1cc(C)cc(-n2ccnc2SCC(=O)Nc2nc3ccccc3s2)c1` the entry was “inactive”; with `COC(=O)c1cccc(NC(=O)c2cccc(N3C(=O)CCC3=O)c2)c1`, “inactive”.
On the same count and under the same terms, with `O=C(NCCc1ccccc1)C(=O)NCC(c1ccco1)S(=O)(=O)c1ccccc1` (centres undefined) the entry was “inactive”; with `ON=C1/C(=N\O)CC2(C/C1=N/O)OCCO2`, 28.2 µM (active); with `Cn1c(SCc2ccc(F)cc2)nnc1-c1ccncc1`, “inactive”.
The same measure, in the same setting: with `CCOc1ccc(S(=O)(=O)Nc2ccc3oc4c(c3c2)CC(C)CC4)cc1` (centres undefined) the entry was “inactive”.
As for `CC1CCCC(NC(=O)CSc2nccn2C)C1C` (centres undefined), the Potency result is “inactive”.
The same measure, in the same setting: with `O=C1C(F)N([S+](=O)([O-])c2ccc3c(c2)OCCO3)CCN1[S+](=O)([O-])c1c(F)cccc1F` (centres undefined) the entry was “inactive”; with `COc1ccc(C2Nc3ccccc3C(=O)N2Cc2ccc(Cl)cc2)cc1COc1ccc(NC(C)=O)cc1` (centres undefined), “inactive”; with `Cc1cccc2c1-c1sc(C(=O)Nc3ccc(F)cc3F)cc1CO2`, “inactive”.
Same read-out and setting: with `COc1ccc(C)cc1Nc1nc(C)nc2c1oc1ccccc12` the figure was 17.8 µM (active); with `Cc1nc(N2CCOCC2)c2c(C(=O)NCc3cccc(Cl)c3)c(C)oc2n1`, “inactive”; with `O/N=C1\CC2(Cc3nonc31)OCCO2`, “inactive”.
With `O=C(c1ccc(S(=O)(=O)N2CCCC2)cc1)N1CCN(c2ccccc2F)CC1`, the Potency result was “inactive”.
The same measure, in the same setting: to `CCOC(=O)C1=C(CN2CCCCCC2)NC(=O)NC1c1cccc([N+](=O)[O-])c1` (centres undefined) belongs “inactive”.
Still for that read-out and setting: to `O=C1/C(=C/c2ccc(F)cc2)SC(=S)N1NS(=O)(=O)c1ccccc1` belongs “inactive”; to `Cc1noc(C)c1-c1ccc2ncnc(NCc3ccc(F)c(F)c3)c2c1`, “inactive”.
The same measure, in the same setting: to `CCCCc1nc2ccccc2c(NC(=O)CN2CCN(C)CC2)c1CCC` belongs 0.708 µM (active); to `COc1cccc(C(=O)NCC(=O)OCc2cc(=O)n3ccsc3n2)c1`, “inactive”.
